ChEMBL document CHEMBL3988442, “University of Dundee, Small-Polar-MMV Screening Library” (2021)
For part of these data: Measured potencies and affinities stand elsewhere.

Legend:
Design in all cases: scale not given: direction of the effect not stated beside the values
[1] = target: Protein translocase subunit SecA (Escherichia coli (strain K12)) (UniProt P10408); assay: Assay to Identify E. coli SecA ATPase Inhibitors; assay type: functional; details: 30 µM
[2] = target: T1, Ubiquitin-activating enzyme e1, putative (Leishmania donovani (strain BPK282A1)) (UniProt E9BSI1); assay: Leishmania donovani Ubiquitin Activating Enzyme (LdE1); assay type: functional; details: 30 µM
T1 sequence (whole entry): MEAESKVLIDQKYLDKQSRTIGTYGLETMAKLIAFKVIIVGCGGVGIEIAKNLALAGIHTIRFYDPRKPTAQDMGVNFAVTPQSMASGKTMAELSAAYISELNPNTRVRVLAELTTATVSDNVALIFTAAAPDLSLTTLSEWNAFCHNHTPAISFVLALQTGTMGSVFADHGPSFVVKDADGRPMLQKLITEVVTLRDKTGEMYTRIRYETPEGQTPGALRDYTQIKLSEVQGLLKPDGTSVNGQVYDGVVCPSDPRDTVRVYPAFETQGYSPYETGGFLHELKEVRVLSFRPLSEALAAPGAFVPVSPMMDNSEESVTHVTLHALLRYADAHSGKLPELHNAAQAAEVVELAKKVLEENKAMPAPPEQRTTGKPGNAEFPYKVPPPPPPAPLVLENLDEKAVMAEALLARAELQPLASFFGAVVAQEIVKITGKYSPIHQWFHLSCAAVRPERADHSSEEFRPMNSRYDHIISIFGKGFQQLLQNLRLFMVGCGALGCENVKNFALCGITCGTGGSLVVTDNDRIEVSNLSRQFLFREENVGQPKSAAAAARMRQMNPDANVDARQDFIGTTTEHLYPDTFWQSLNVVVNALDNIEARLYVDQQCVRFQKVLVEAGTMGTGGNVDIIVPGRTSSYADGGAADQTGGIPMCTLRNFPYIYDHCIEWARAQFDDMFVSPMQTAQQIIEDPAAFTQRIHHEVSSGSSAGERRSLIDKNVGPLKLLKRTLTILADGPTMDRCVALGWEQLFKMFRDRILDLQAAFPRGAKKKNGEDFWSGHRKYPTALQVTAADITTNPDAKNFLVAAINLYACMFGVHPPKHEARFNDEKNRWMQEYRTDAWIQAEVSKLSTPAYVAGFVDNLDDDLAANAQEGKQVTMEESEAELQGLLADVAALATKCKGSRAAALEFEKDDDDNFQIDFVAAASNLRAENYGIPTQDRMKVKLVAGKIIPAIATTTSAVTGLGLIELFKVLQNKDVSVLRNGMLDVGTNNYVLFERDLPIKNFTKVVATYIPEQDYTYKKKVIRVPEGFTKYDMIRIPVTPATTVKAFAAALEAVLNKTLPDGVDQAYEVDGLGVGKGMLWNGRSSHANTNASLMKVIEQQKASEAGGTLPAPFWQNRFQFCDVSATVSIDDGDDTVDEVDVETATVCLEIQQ

[3] = target: AMP-activated protein kinase, AMPK (Homo sapiens) (UniProt P54646+O43741+P54619+Q9UGJ0+Q9Y478+Q13131+Q9UGI9); assay: AMP-dependent Kinase enzyme assay. An in vitro enzyme assay that detects ADP turnover that is directly proportional to AMPK activity. This uses naive AMPK that is activated during the assay with MK-8722; assay type: functional; details: 30 µM
[4] = target: Sialic acid-binding Ig-like lectin 9 (Homo sapiens) (UniProt Q9Y336); assay: Hs-Siglec9 ALPHAscreen SOP 20170721; details: 10 µM
Sialic acid-binding Ig-like lectin 9 (Homo sapiens), sequence (Q9Y336 whole entry): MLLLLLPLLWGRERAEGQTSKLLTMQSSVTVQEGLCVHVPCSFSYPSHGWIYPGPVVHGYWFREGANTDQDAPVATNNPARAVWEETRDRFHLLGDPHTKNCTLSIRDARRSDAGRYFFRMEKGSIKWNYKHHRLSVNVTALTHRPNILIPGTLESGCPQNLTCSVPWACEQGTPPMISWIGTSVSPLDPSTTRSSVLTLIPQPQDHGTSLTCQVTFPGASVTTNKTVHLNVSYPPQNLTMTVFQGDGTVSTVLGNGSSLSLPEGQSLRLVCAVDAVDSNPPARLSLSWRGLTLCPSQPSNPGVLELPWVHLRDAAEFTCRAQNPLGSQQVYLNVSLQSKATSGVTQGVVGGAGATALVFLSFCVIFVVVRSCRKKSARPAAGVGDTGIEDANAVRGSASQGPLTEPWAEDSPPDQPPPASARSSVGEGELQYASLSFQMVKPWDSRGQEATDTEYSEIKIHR

[5] = system: Trypanosoma cruzi; assay: Trypanosoma cruzi phosphomannomutase and mannose-1-phosphate guanylyltransferase assay; assay type: functional; details: 10 µM
[6] = target: T2, Arginase-2, mitochondrial (Homo sapiens) (UniProt P78540); assay: in vitro enzyme assay to detect the production of urea directly proportional to the activity of Arginase II; assay type: functional; details: 33.3 µM; note: in the data most compounds retested in dose-response had high values
T2 sequence (whole entry): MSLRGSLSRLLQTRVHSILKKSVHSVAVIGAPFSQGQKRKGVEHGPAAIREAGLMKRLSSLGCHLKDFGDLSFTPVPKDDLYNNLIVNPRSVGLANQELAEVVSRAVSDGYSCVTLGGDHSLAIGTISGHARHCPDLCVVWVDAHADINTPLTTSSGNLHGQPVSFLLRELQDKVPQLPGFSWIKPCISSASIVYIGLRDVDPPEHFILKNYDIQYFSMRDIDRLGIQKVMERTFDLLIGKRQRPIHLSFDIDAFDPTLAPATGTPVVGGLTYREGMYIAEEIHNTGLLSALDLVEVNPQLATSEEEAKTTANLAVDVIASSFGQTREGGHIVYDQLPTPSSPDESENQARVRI

[7] = target: T3, Proteasome subunit beta (Trypanosoma cruzi) (UniProt O96673); assay: Trypanosoma cruzi proteasome chymotrypsin-like activity (TcProtChymo) assay.; note: in the data most compounds retested in dose-response had high values; assay type: functional; details: 9.37 µM
T3 sequence (whole entry): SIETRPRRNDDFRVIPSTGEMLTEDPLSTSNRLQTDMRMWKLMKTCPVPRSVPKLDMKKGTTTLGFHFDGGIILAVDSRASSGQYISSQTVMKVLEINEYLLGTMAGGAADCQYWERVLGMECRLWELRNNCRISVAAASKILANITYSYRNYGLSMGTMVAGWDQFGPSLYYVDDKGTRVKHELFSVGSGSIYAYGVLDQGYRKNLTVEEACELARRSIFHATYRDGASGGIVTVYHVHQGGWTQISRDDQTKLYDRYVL

[8] = species on record: Homo sapiens; assay: To identify inhibition of the IFN signalling (Jak-Stat) pathway via expression of an eGFP reporter gene under the control of an IFN-stimulated response element (ISRE) containing MxA promoter.; assay type: functional; details: 30 µM
[9] = target: T4, Tyrosyl-tRNA synthetase, putative (Trypanosoma cruzi (strain CL Brener)) (UniProt Q4DSP6); assay: Trypanosoma cruzi tyrosyl tRNA synthetase (TcYRS) _High Tyrosine SOP; assay type: functional; details: 30 µM; note: in the data most compounds retested in dose-response had high values
T4 sequence (whole entry): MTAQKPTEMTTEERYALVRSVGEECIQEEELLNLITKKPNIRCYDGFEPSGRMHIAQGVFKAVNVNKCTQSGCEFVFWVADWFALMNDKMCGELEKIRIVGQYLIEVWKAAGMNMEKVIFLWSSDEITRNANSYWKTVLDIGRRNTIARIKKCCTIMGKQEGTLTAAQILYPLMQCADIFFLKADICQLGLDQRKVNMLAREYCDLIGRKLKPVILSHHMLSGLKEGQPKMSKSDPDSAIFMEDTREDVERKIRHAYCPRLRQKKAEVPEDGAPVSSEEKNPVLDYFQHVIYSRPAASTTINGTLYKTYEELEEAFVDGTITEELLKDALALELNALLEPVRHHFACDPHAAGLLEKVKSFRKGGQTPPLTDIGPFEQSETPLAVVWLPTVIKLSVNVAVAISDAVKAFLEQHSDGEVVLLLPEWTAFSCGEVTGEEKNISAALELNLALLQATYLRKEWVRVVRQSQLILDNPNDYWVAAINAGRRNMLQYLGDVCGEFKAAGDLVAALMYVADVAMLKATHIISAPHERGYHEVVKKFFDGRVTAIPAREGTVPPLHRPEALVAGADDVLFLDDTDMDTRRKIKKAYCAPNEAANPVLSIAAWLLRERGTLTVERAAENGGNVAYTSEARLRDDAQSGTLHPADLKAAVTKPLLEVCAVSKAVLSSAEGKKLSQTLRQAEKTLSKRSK

[10] = target: T4, Tyrosyl-tRNA synthetase, putative (Trypanosoma cruzi (strain CL Brener)); assay: Trypanosoma cruzi tyrosyl tRNA synthetase (TcYRS) SOP; assay type: functional; details: 30 µM
[11] = target: Chromo domain-containing protein 1 (Saccharomyces cerevisiae (strain ATCC 204508 / S288c) (Baker's yeast)) (UniProt P32657); assay: ScCHD-1 Enzyme Inhibition Assay; assay type: functional; details: 30 µM; note: in the data most compounds retested in dose-response had high values
Chromo domain-containing protein 1 (Saccharomyces cerevisiae (strain ATCC 204508 / S288c) (Baker's yeast)), sequence (P32657 whole entry, the tested form may be a part): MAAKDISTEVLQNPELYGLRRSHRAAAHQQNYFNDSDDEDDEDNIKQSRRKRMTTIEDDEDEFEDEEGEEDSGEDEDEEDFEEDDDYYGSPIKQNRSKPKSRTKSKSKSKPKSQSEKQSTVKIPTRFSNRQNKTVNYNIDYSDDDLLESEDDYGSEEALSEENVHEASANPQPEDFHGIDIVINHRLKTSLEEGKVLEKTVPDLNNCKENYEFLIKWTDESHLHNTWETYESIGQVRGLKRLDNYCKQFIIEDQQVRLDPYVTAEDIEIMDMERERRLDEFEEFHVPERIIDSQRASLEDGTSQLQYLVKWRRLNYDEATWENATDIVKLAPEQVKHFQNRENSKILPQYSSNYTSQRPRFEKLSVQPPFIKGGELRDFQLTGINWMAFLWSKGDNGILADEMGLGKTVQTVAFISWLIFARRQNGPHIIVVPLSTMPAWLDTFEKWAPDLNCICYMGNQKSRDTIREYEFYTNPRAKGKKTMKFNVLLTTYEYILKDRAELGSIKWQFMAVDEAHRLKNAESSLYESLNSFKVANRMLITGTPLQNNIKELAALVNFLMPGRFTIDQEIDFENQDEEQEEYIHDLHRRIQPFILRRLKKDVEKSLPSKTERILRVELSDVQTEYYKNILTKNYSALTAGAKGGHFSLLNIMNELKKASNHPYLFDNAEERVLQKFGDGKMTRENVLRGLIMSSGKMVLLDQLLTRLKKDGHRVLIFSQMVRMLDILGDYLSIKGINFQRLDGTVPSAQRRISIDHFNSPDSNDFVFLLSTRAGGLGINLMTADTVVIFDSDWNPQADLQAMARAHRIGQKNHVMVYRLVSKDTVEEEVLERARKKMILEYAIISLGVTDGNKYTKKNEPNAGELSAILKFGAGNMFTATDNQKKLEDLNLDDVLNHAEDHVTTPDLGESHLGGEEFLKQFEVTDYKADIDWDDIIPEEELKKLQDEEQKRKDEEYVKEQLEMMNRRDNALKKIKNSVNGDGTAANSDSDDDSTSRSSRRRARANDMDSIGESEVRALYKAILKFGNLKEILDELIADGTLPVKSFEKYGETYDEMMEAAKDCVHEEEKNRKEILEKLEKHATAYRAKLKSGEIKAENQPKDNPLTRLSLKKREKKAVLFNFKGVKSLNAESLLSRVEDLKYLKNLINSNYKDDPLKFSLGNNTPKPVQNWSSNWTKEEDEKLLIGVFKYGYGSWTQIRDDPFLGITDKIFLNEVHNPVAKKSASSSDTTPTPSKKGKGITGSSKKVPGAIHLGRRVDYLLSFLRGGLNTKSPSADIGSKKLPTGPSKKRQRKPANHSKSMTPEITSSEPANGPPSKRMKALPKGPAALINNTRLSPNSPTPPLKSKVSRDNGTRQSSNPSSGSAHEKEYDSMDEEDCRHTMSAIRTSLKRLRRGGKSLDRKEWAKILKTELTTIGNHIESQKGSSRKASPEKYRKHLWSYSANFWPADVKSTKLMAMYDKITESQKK

Protein translocase subunit SecA (Escherichia coli (strain K12)), sequence (P10408 whole entry): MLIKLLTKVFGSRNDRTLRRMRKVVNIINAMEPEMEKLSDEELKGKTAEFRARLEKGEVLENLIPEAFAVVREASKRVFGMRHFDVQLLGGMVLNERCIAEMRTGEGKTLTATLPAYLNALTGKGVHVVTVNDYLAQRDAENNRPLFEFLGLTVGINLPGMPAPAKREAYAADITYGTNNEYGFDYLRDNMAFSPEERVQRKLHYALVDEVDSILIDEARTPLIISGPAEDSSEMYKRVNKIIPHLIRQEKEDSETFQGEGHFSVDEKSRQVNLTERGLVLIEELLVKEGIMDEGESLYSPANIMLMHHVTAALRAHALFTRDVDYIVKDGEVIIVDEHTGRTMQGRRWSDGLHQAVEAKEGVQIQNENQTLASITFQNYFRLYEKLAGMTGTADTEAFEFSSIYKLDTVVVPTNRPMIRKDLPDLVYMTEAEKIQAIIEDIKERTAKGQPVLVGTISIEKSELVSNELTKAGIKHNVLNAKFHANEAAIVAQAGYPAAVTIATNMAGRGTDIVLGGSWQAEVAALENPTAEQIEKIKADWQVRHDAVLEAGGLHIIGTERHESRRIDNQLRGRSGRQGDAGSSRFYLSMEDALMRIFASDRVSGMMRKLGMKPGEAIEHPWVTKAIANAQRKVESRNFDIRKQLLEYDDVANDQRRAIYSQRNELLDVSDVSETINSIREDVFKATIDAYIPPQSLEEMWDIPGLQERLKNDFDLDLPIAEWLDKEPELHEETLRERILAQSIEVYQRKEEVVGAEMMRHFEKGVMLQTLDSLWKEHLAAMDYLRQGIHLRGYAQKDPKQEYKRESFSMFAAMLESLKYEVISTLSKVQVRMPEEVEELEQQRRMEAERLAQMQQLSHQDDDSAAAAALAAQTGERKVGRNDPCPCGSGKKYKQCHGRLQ

Compound | Percent Effect [1] [%] | Percent Effect [2] [%] | Percent Effect [3] [%] | Percent Effect [4] [%] | Percent Effect [5] [%] | Percent Effect [6] [%] | Percent Effect [7] [%] | Percent Effect [8] [%] | Percent Effect [9] [%] | Percent Effect [10] [%] | Percent Effect [11] [%]
Cc1nc(C)c(C(=O)N2CCC(Nc3cccnc3)CC2)s1 | 0.905 | -2.74 | -10.4 | 50.9 | -3.37 | 8.38 | 14.5 | -5.72 | 2.08 | 3.7 | -3.74
CN(CC1CN(Cc2cn3ccsc3n2)CCO1)c1cccnn1 (centres undefined) | -3.37 | 26 | -3.91 | -12.4 | -7.54 | 1.47 | 23.5 | 15 | 4.76 | 21.2 | -26.4
Cc1ncccc1OC1(C(=O)NCCNc2ccccc2)CCNCC1 | -3.81 | 2.7 | -15.1 | 6.77 | 3.48 | -1.91 | 5.86 | 20.1 | 5.82 | 9.76 | -4.02
CCC1CN(CCNC(C)=O)CCN1CCOC (centres undefined) | -0.705 | 16.2 | -10.5 | -8.99 | -2.74 | -4.81 | 18.2 | 5.73 | 7.39 | 13.6 | -5.61
CCn1cnnc1CNC(=O)N(C)Cc1ccc(F)c(F)c1 | -2.13 | 18.9 | -11.7 | 14.1 | 1.04 | -5.21 | 7.57 | 8.28 | 7.39 | 18.5 | -7.63
Cn1cc(CN2CCc3c(nc(-c4ccccn4)[nH]c3=O)C2)cn1 | -4.53 | 2.67 | 8.84 | 5.72 | -2.56 | -1.17 | 6.78 | -0.565 | 12.8 | 19.2 | -1.71
COc1cccc(CCC(=O)N2CCCC(n3cc(C)cn3)C2)c1 (centres undefined) | 0.219 | -3.8 | 11.1 | -1.76 | -0.923 | 9.25 | 1.03 | -7.62 | -5.21 | 0 | -20
CCCN(CCO)C(=O)C1CCC(=O)N(CCc2ccc(Cl)cc2)C1 (centres undefined) | 0.568 | 6.94 | 1.97 | -2.89 | 2.23 | 3.53 | 8.77 | -9.44 | 4.21 | 7.69 | -5.01
CCc1nc(C2CCCN2C(=O)CCc2cccs2)no1 (centres undefined) | -3.51 | -2.7 | -4.68 | 4.58 | -3.81 | 1.29 | -4.49 | 3.17 | -0.99 | -8.54 | -2.06
